Source: PubChem (National Center for Advancing Translational Sciences (NCATS))
Rows were chosen to be rich in hits. Some 7.9% of all compounds tested hit in one or more screens of this group.
MARV entry inh – qHTS for inhibitors of binding or entry into cells for Marburg Virus | Marburg virus pseudotyped entry inhibition, cell reporter | Potency, µM (titrated, usually from 37.8 µM), for the others: at the top dose activity change, negative = inhibition, most hits filed as inhibitors | 300,000 compounds, 1.8% hits | AID 540276, 2011; calls by dose curve; tested in HEK293 cells; further: potency means the concentration at half of the fitted maximal effect
FMDV antiviral – High Throughput Screening for Foot and Mouth Disease Virus Antivirals; FMDV antiviral cell-based qHTS; Potency, µM (top dose mostly 57.9 µM), for inactives: top-dose activity change, negative = inhibition, usual class: inhibitors; 410,000 compounds, 1.2% hits; calls by dose curve; tested in HEK293T cells; further: read-out not given here; potency means the concentration at half of the fitted maximal effect; nearly all actives have a fitted effect of over 45% in size
HCMV antiviral – qHTS Assay for inhibitors of the human cytomegalovirus (HCMV); HFF cells, HCMV-luciferase reporter, 72 h; hits give low values; 410,000 compounds, 4.5% hits; activity change, negative = inhibition, % at 57.5 µM; in the data active means activity change below about -60%; inconclusive means no clear call, values can overlap the other calls; inactive means above about -39%
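Luciferase read-out from HCMV-luciferase-infected HFFs (MOI 1 PFU/cell) 72 h post infection at 37C; compounds added after 16 h cell attachment; activity normalized between buffer-only basal and Salinomycin (10uM) inhibitor controls.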
Lassa entry inh – qHTS for Inhibitors of binding or entry into cells for Lassa Virus | Lassa virus pseudotype entry inhibition, cell reporter | Potency, µM (top dose mostly 37.9 µM), inactives show at the top dose activity change, negative = inhibition, actives largely listed as inhibitors | 300,000 compounds, 1.2% hits | AID 540256, 2011; calls by dose curve; tested in HEK293 cells; further: potency means the concentration at half of the fitted maximal effect; nearly all actives have a fitted effect of over 50% in size
HCV inhibitor – qHTS Assay for Inhibitors of Hepatitis C Virus (HCV); Huh7.5.1 HCVcc-Cre infection, luciferase reporter, 44 h; Potency, µM (highest dose often 41.8 µM), for the others: at the top dose activity change, negative = inhibition, most hits filed as inhibitors; 340,000 compounds, 3.4% hits; active means well fitted inhibition curve with a large enough effect; inconclusive means small, poorly fitted or top-dose-only effect, or another doubt; inactive means no such curve, though single readings can be large or run the other way; further: potency means the concentration at half of the fitted maximal effect
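Compounds are dispensed onto cells plated 4 h earlier at 1,000 per well, with HCVcc-Cre virus (about 0.5 moi) added next. Following 44 h of culture, luminescent signal is measured for 15 sec after 15 min with substrate at room temperature.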
The depositor's hits bear a star; u = inconclusive; x = not tested or not shown; ! = repeats disagree; [ ] = another dose, or the depositor's remark. On the % scale 0 is the no-effect control and ±100 the full control effect.

SMILES	MARV entry inh	FMDV antiviral	HCMV antiviral	Lassa entry inh	HCV inhibitor
C=CCc1ccc(OCC(O)CN2CCC(Cc3ccccc3)CC2)c(OC)c1 (stereo not given)	u	-18%	30	13µM*	6.3µM*
O=C(CSc1ncnc2c1cnn2-c1ccccc1Cl)N1CCN(C(=O)c2ccco2)CC1	-23%[46.1 µM]	35µM*	24	u	-25%
CCN(C)C(=O)c1coc(N2CCN(Cc3cccc(F)c3)C2=O)n1	x	x	-11	x	x
Cc1ccc(NC(=O)COc2ccc3c(c2)OCO3)c(C)c1	13%	9%	-10	-1%	6%
CCOc1ccccc1CNC(=O)c1cnc2sc(N3CCCCCC3)nn2c1=O	x	0%	-28	13%[46.1 µM]	x
Cc1nn(C)cc1CNCc1ccc(OCC(O)CN(C)Cc2ccccc2)cc1 (stereo not given)	x	-10%	1	x	u
COc1ccc2c(c1)C(=O)N1[C@H]3c4cc(Cl)ccc4OC[C@@H]3[C@H](c3ccccc3)[C@]1(C)C(=O)N2	x	-22%	-60*	x	u
CCOc1ccc(-c2cc3nc(C4CCN(C(=O)OC(C)(C)C)CC4)c(C(=O)Nc4ccc(C)cc4C)cn3n2)cc1	u	-12%	-5	u	x
CCOc1ccc(-c2[nH]ncc2-c2ccc(Cl)cc2)c(O)c1	x	-15%	-86*	x	-12%
COC(=O)c1ccc2c(=O)n(CCCCCC(=O)N3CCN(c4cc(Cl)ccc4C)CC3)c(=O)[nH]c2c1	x	14µM*	-19	u	x
COc1ccc(/C=C2/Sc3ccc(C(=O)NCCN4CCCCCC4)cc3NC2=O)cc1	x	-6%	-112*	x	u
C/C(N)=C(/C#N)C(=O)CSc1nc2ccccc2c(=O)n1Cc1ccc(C)cc1	u	-25%	u	u	-8%
CC(C)n1ncc2c(C(=O)Nc3ccc(S(C)(=O)=O)cc3)cc(C3CC3)nc21	x	0%	3	x	5.6µM*
CN(C)c1ccc(CN(CC2CCCO2)C(=O)c2ccc(Br)cc2)cc1 (stereo not given)	-28%[46.1 µM]	23%	16	u	x
CCCCCCCCOc1ccc(C(=O)O)cc1	x	6%	18	x	6.3µM*
CC(=O)Nc1ccc(S(=O)(=O)Oc2cccc(N3C(=O)C4CCCCC4C3=O)c2)cc1 (stereo not given)	u	18µM*	-12	4%	22%
CCOc1ccc(NC(=O)CN(C)C(=O)c2ccc3[nH]c4c(c3c2)CC(C)CC4)cc1OCC (stereo not given)	-6%	9%	x	0%	0.56µM*
Cc1ncc2c(c1CNC(=O)c1ccc3c(c1)OCO3)CCN(C(=O)C1Cc3ccccc3O1)C2 (stereo not given)	x	-7%	x	x	x
O=C1c2ccc(O)c(O)c2C(=O)c2c(O)ccc(O)c21	x	22µM*	x	x	x
COc1cc2c(-c3ccc(O)cc3)nc3c(c(C)nn3-c3ccccc3)c2cc1OC	-15%	0%	-72*	u	11µM*
O=C(CCCC(=O)c1ccc(F)cc1)c1ccc(F)cc1	u	55%	-80*	u	0%
CC[C@H]1CCCCc2ccccc2[C@@H](C(=O)C[C@@H](O)CC(C)=O)OC1=O	x	-29%	-21	x	-18%[8.37 µM]
CN(C)c1ncc2nc(-c3cccs3)c(=O)n(-c3ccccc3)c2n1	x	-2%	x	x	x
COc1ccc(N(C(=O)c2ccc(Cl)cc2)S(=O)(=O)c2ccc(C)cc2)cc1	x	-19%	-1	u	x
CCOC(=O)c1sc(NC(=O)CCc2ccccc2)nc1C	x	-5%	-10	x	u
SMILES	MARV entry inh	FMDV antiviral	HCMV antiviral	Lassa entry inh	HCV inhibitor
COc1ccc(OC)c(-c2csc(NC(=O)Cc3ccc(F)cc3)n2)c1	u	15%	10	u	u
O=C(NCCc1ccncc1)c1cnn(-c2ncc3c(n2)-c2ccccc2CCC3)c1C1CC1	x	-12%	x	x	x
Clc1ccc(CNc2ncnc3onc(-c4ccc(Cl)cc4)c23)cc1	u	-28%	u	-14%[46.1 µM]	x
O=C(N/N=C/c1ccc(O)cc1)c1cc(-c2ccccc2)nc2ccccc12	x	17%	-76*	x	-14%
COc1ccc(CNC(=O)C2CCCN(c3nnc(C)c4c(C)n(-c5ccc(C)cc5)nc34)C2)cc1 (stereo not given)	x	-5%	-24	-2%[46.1 µM]	x
CC(C)c1ccc(Cc2cnc(NC(=O)c3ccc4c(c3)CC(c3ccccc3)OC4=O)s2)cc1 (stereo not given)	0%[46.1 µM]	u	-24	-2%[46.1 µM]	x
